High-throughput results: PubChem BioAssay, several laboratories
HSF1 inh: HSF1 inhibition; NIH3T3-HGL HSE-luciferase, MG132-induced, luminescence 8 h; stronger effect = lower value; activity change, negative = inhibition, % at 7.5 µM (by protocol); 300,000 compounds, 0.77% hits;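 active means more than half of replicate wells show activity change below -50%, luminescence cut by over half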;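 further: luciferase reports HSF-1 transcriptional activity via heat shock element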
PG9 binder: small molecules binding HIV-1 gp120 antibody PG9 | TR-FRET gp120-PG9 antibody binding | 360,000 compounds, 0.43% hits | inhibition, % at 6.7 µM | AID 624416; in the data active means inhibition above about 8.5%
SMARCA2 activ: activators of SMARCA2 function. MG213 cells, MMTV-luciferase reporter, dexamethasone, overnight. activation, % at 9.1 µM. 370,000 compounds, 1% hits; in the data active means activation above about 7.8%
AI-2 QS modul: modulates the Vibrio harveyi AI-2 quorum sensing system | activity change, % at 7.5 µM | Vibrio harveyi JMH597 AI-2 luminescence/OD600 ratio, 9 h; stronger effect = lower value; strain lacks LuxN and CqsS sensors; 0 = neutral-control median | 300,000 compounds, 0.4% hits | AID 2094; in the data active means activity change below about -75%, passing the limit was not always enough;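 further: luminescence divided by OD600 gain over 9 h not by final OD600 alone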
FXN GAA850 act: increases GAA850 frataxin promoter reporter activity; HEK293 lucGAA850 FXN promoter luciferase reporter, 24 h; percent of 10 µM SAHA response; activation, % at 6 µM; 360,000 compounds, 0.56% hits;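 active means activation above the average of all compounds screened plus 3 SD, cutoff fixed separately per campaign, cut at about 7.5% in these data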
HSP90 refold inh: inhibitors of HSP90 luciferase refolding in rabbit reticulocyte lysate. luciferase refolding luminescence, 3 h. inhibition, % at 5.6 µM. AID 1789. 290,000 compounds, 0.91% hits;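 active means inhibition above the screen-wide mean plus 3 SD, computed separately per campaign, cut at about 16% in these data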;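 further: inhibitors lower the luminescence because luciferase stays unfolded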
GAA30 counter: activates GAA30 frataxin promoter, counter-screen for GAA850 activators; shares compounds with FXN GAA850 act; HEK293 lucGAA30 FXN promoter luciferase, 24 h; DMSO = 0%, 5 µM ipriflavone = 100%; activation, % at 6 µM; 1,900 compounds, 66% hits;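 active means mean activation above the mean of solvent-only control wells plus 3 SD, cut at about 22% in these data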;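 further: counterscreen of GAA850 promoter hits where activity marks nonselective or luminescence artifacts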
GAA850 confirm: GAA850 FXN promoter activation confirmation | HEK293 lucGAA850 FXN promoter luciferase reporter, 24 h; 100% = activation by SAHA | AID 588351 | 1,900 compounds, 86% hits | activation, % at 6 µM | shares compounds with FXN GAA850 act;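 active means mean activation above a set limit taken from the primary screen, cut at about 8% in these data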
Each line names hits and unclear results; the compound was inactive in the other large screens (follow-up assays come after a bar, where shown). A selection: hits, their analogues and other compounds. The true share with any hit is near 3.4%.

CC(CCN1CCC(C(O)(c2ccccc2)c2ccccc2)CC1)Oc1ccc(C#N)c(F)c1 (stereo not drawn)	none (no result: HSF1 inh, PG9 binder, AI-2 QS modul, FXN GAA850 act, HSP90 refold inh)
O=C(/C=C(\Nc1cccc(OC(F)F)c1)c1ccccc1)c1ccccc1	none (no result: HSF1 inh, AI-2 QS modul, FXN GAA850 act, HSP90 refold inh)
COCCN1C(=O)CN(S(C)(=O)=O)CC1(C)C(=O)Nc1c(C)cccc1C (stereo not drawn)	none (no result: HSF1 inh, AI-2 QS modul, FXN GAA850 act, HSP90 refold inh)
COc1ccc(NC(=O)Cn2ncc(Cl)c(Cl)c2=O)cc1S(=O)(=O)N1CCOCC1	FXN GAA850 act 7.8 | GAA30 counter inactive | GAA850 confirm 16
N/C(=N\N=C\c1cccc(O)c1)c1nonc1N	FXN GAA850 act 7.9, HSP90 refold inh 29 | GAA30 counter 128 | GAA850 confirm 21
Cc1cc(Br)ccc1NC(=O)CNC(=O)Cn1ncc(Cl)c(Cl)c1=O	FXN GAA850 act 8.7 (no result: HSF1 inh) | GAA30 counter inactive | GAA850 confirm inactive
C=CCN1[C@H](C)[C@H](c2ccccc2)Oc2cc(Br)ccc2S1(=O)=O	none (no result: HSF1 inh, AI-2 QS modul, FXN GAA850 act, HSP90 refold inh)
O=C(NCCc1ccccc1)OCc1cn(-c2cccc(Cl)c2)nn1	none (no result: HSF1 inh, PG9 binder, AI-2 QS modul, FXN GAA850 act, HSP90 refold inh)
CC(=O)NCCc1ccc(C(=O)COC(=O)c2ccc(C)s2)cc1	none (no result: HSF1 inh, AI-2 QS modul, HSP90 refold inh)
CN(c1ccccc1)c1ccc(/C=C/[N+](=O)[O-])cc1	AI-2 QS modul inconclusive, FXN GAA850 act 16 | GAA30 counter inactive | GAA850 confirm inactive
CCOC(=O)c1sc(=S)n(CC)c1N	none
O=C(Cn1ncc(Cl)c(Cl)c1=O)Nc1ccc2c(c1)OCO2	FXN GAA850 act 11 (no result: HSF1 inh, AI-2 QS modul, HSP90 refold inh) | GAA30 counter inactive | GAA850 confirm 12
O=C(Nc1ccccc1-c1ccccc1)c1cnccn1	FXN GAA850 act 9.0 | GAA30 counter 41 | GAA850 confirm 22
CCN1C(=O)CSC1=Nc1ccc(C(=O)OC)cc1	none (no result: HSF1 inh, AI-2 QS modul, HSP90 refold inh)
C=CCOC(=O)c1ccc(-n2cncn2)nc1	none
CCCCC1(CC(=O)OCC)C(=O)N(c2ccccc2)N(c2ccccc2)C1=O	FXN GAA850 act 9.1 | GAA30 counter inactive | GAA850 confirm 9.7
O=C(Cc1ccccc1)N/N=C/c1ccc2c(c1)OCO2	FXN GAA850 act 9.5 | GAA30 counter 84 | GAA850 confirm 30
O=C(Nc1ccccc1O)c1ccc(NC(=O)C2CC2)cc1	FXN GAA850 act 11 | GAA30 counter 128 | GAA850 confirm 64
COc1ccc2ccccc2c1/C=N/Nc1ccc(Cl)c(C(=O)O)c1	none
Cc1ccc(C(=O)NC(=S)NNC(=O)COc2ccc([N+](=O)[O-])cc2)cc1	AI-2 QS modul inconclusive
O=C(NCCCN1CCOCC1)c1cc(-c2cccs2)on1	FXN GAA850 act 20 | GAA30 counter 113 | GAA850 confirm 80
CC[C@@]1(C(=O)OC)N[C@H](CN(C)C(=O)Nc2ccc(OC)cc2)[C@@H]2C(=O)N(Cc3ccccc3)C(=O)[C@@H]21	FXN GAA850 act 16.9 (no result: HSF1 inh, AI-2 QS modul, HSP90 refold inh) | GAA30 counter 84.2 | GAA850 confirm 24.5
CCOC(=O)CN1C(=O)[C@]2(OCCC=C[C@H]2C)c2ccccc21	none (no result: HSF1 inh, AI-2 QS modul, FXN GAA850 act, HSP90 refold inh)
CN1CCN(C(=O)CCC(=O)O)CC1	none
CC[C@@]1(C(=O)OC)N[C@H](CN(C)C(=O)Nc2ccc(C)cc2)[C@@H]2C(=O)N(Cc3ccccc3)C(=O)[C@@H]21	FXN GAA850 act 14.7 (no result: HSF1 inh, AI-2 QS modul, HSP90 refold inh) | GAA30 counter 42.1 | GAA850 confirm 14.2
CCN1Cc2nnn(Cc3ccccc3)c2-c2cc(F)ccc2S1(=O)=O	none (no result: HSF1 inh, PG9 binder, AI-2 QS modul, FXN GAA850 act, HSP90 refold inh)
CCN(CC)S(=O)(=O)c1cc(NC(=O)Cn2ncc(Cl)c(Cl)c2=O)ccc1C	FXN GAA850 act 12 | GAA30 counter inactive | GAA850 confirm 15
CCCCOCC1CN(CCCC)S(=O)(=O)c2c(cccc2Sc2ccc(OC)c(OC)c2)O1 (stereo not drawn)	none (no result: HSF1 inh, AI-2 QS modul, FXN GAA850 act, HSP90 refold inh)
Cc1ccc(Cn2c(SCC(=O)NCc3ccco3)nc3ccsc3c2=O)cc1	FXN GAA850 act 8.8 | GAA30 counter 31 | GAA850 confirm 17
O=C(C(Cc1ccccc1)NS(=O)(=O)c1cccc2cccnc12)N1CCc2ccccc21 (stereo not drawn)	FXN GAA850 act 13 | GAA30 counter 24 | GAA850 confirm 9.1
CCOc1ccc2nc(SCC(=O)N3CCCCCC3)c(C#N)cc2c1	none
O=C(O)c1ccc(/C=N/Nc2cccc(C(F)(F)F)c2)cc1	FXN GAA850 act 10 (no result: AI-2 QS modul) | GAA30 counter 99 | GAA850 confirm 39
Cc1nc(-c2ccccc2)nc2[nH]c(C(C)C)cc(=O)c12	none
Cc1ccccc1CNC(=O)C1C2C=CC3(CN(Cc4ccccc4)C(=O)C13)O2 (stereo not drawn)	none (no result: HSF1 inh, PG9 binder, AI-2 QS modul, FXN GAA850 act, HSP90 refold inh)
O=C(CSc1ccc2ccccc2n1)NC1CC1	none (no result: HSF1 inh, AI-2 QS modul, HSP90 refold inh)
O=c1cc(-c2ccccc2Cl)oc2cc(O)cc(O)c12	none
C=C1C(=O)O[C@H]2[C@H]1[C@H](OC(=O)/C(C)=C\C)C[C@]1(CO1)[C@@H]1[C@H](OC(C)=O)C=C(C)[C@]21O	FXN GAA850 act 12 (no result: AI-2 QS modul, HSP90 refold inh) | GAA30 counter inactive | GAA850 confirm 17
Cc1ccc(N/N=C(\C#N)C(=N)N2CCOCC2)cc1	none
CC1=CCC2C(=O)N(c3ccc(C)cc3)C(=O)C2C1 (stereo not drawn)	none
O=C(CSC1=NCCN1)Nc1cccc([N+](=O)[O-])c1	FXN GAA850 act 9.5 | GAA30 counter 43 | GAA850 confirm 22
COc1ccc(Cn2nnnc2C(c2cc3cc(C)cc(C)c3[nH]c2=O)N2CCOCC2)cc1 (stereo not drawn)	FXN GAA850 act 8.1 | GAA30 counter inactive | GAA850 confirm inactive
Nc1nc(-c2cccnc2)nc2sc3c(c12)CCCC3	FXN GAA850 act 10 | GAA30 counter 108 | GAA850 confirm 53
O=[N+]([O-])c1ccc(C=CC=Cc2ccccc2)cc1	none (no result: HSF1 inh, AI-2 QS modul, HSP90 refold inh)
CCOc1cc(OCC)cc(C(=O)NCCN2CCC(n3c(=O)[nH]c4ccccc43)CC2)c1	none (no result: HSF1 inh, AI-2 QS modul, FXN GAA850 act, HSP90 refold inh)
CC[C@@]1(C(=O)OC)N[C@H](CN(C)C(=O)Nc2ccc(F)cc2)[C@@H]2C(=O)N(Cc3ccccc3)C(=O)[C@@H]21	FXN GAA850 act 9.6 (no result: HSF1 inh, AI-2 QS modul, HSP90 refold inh) | GAA30 counter 37.9 | GAA850 confirm 18.1
CCN(CC)C(=O)c1cc(-c2ccc(Br)cc2)on1	FXN GAA850 act 8.0 | GAA30 counter 111.3 | GAA850 confirm 39.6
